# Screens as filed in PubChem BioAssay.
# 12-hLO inh: qHTS Assay for Inhibitors of 12-hLO (12-human lipoxygenase). Polyunsaturated fatty acid lipoxygenase ALOX12 (Homo sapiens), P18054. purified 12-hLO, xylenol orange hydroperoxide absorbance. Potency, µM (series often up to 57.1 µM), hits mostly inhibitors. hit rate 0.12% among 150,000. AID 1452, 2008; note: nearly all actives have a fitted effect of over 55% in size
# Target sequence (P18054 whole entry, looked up): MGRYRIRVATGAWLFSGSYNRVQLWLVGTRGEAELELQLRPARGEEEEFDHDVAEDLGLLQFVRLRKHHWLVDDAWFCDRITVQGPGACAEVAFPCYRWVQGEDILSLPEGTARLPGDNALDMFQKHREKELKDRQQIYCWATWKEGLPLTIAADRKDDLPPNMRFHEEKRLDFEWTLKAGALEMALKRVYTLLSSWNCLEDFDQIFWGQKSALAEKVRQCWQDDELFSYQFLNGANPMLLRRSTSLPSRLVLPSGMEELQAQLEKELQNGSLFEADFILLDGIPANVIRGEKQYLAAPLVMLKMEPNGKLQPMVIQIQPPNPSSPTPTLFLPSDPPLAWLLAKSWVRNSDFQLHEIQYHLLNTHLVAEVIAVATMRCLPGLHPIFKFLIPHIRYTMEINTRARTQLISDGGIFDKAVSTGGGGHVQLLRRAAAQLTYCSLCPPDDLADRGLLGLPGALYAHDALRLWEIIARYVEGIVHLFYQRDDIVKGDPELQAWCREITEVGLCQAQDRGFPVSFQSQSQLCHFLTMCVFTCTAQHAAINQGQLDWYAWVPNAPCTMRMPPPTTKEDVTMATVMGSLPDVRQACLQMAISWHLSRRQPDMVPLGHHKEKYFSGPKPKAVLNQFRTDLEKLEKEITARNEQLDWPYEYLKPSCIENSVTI
#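 Xylenol orange chromogenic assay: hydroperoxide from 12hLO oxidises Fe(II), giving red-shifted Fe(III)-XO absorbance. Conditions: 150 nM enzyme, 40 uM arachidonic acid, 25 mM Hepes pH 7.0, 0.01% Triton X-100, 30 min, room temperature.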
# NPSR antag: qHTS Assay for Antagonists of the Neuropeptide S Receptor: cAMP Signal Transduction. Potency, µM (series often up to 38.3 µM), usual class: inhibitors. CHO-NPSR cells, cAMP TR-FRET, antagonist mode. AID 1461, 2008. hit rate 1% among 220,000; note: nearly all actives have a fitted effect of over 50% in size
# IMPase cell inh: qHTS Assay for Identifying the Cell-Membrane Permeable IMPase Inhibitors | inhibition (IP1 accumulation), % at 46.1 µM | 120,000 tested, under 10 active | Inositol monophosphatase 1 (Rattus norvegicus), P97697 | CHO-M1 cells, IP1 accumulation, HTRF TR-FRET ratio; active = well fitted curve in the direction sought with a large enough effect in the signal ratio, not every such curve was filed as active; inconclusive = small, poorly fitted or top-dose-only effect, or a change in a side signal; inactive = no such curve, though single readings can be large or run the other way; the % refers to the signal ratio;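 note: cells stimulated with carbachol in lithium chloride buffer; higher means more IMPase inhibition seen as more IP1 and lower FRET ratio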
#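 Seeded CHO-M1 cells were dosed with compound at up to 46 uM, stimulated with carbachol for 30 min, then lysed in IP-One detection reagents. Higher IP1 lowers the TR-FRET signal.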
# HttQ103 aggreg: qHTS Multiplex Assay to Identify Dual Action Probes in a Cell Model of Huntington: Aggregate Formation (GFP); PC12 HttQ103-GFP aggregates, Acumen cytometry, 40 h; Potency, µM (titrated, usually from 46.1 µM), most hits filed as inhibitors; hit rate 1.1% among 220,000; note: nearly all actives have a fitted effect of over 60% in size
#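 Aggregate formation scored by laser-scanning cytometer (488 excitation, 500–530 emission) in lysed PC12 cells expressing Q103-GFP after 100 nM tebufenozide induction; library tested in dose series, with ATPLite reagent added in the multiplex.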
# PNC inhibitor: High Content Assay for Compounds that inhibit the Assembly of the Perinucleolar Compartment; activity change (PNC), negative = inhibition, % at 10 µM; hit rate 3.1% among 140,000; PC3M PTB-GFP, PNC prevalence imaging, 16 h; active compounds read low; AID 2417, 2010;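 active = readout at or below -70, meaning at least 70% loss of cells showing the perinucleolar compartment, a nuclear body marking cancer cells; inconclusive = readout between -30 and a set limit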
#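 PC3M cells stably expressing PTB-GFP, 750–1000 cells/well, treated 16 h at 37 °C with compound (23 nl of library stock), in duplicate. After paraformaldehyde fixation and Hoechst stain, imaged at 20x; PNC prevalence scored by image analysis.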
# HTT cytoprotect: qHTS Multiplex Assay to Identify Dual Action Probes in a Cell Model of Huntington: Cytoprotection (ATP); hit rate 0.14% among 230,000; Potency, µM (highest dose often 56.4 µM), actives largely listed as activators; PC12 HTT-Q103 induced, cytoprotection, ATP luminescence, 40 h; note: nearly all actives have a fitted effect of over 45% in size
#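 Cells were plated at 1500 per well in phenol red-free DMEM with 5% equine and 5% calf serum. Tebufenozide (100 nM final) and compounds were added, then ATPlite reagent, and luminescence was read.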
# A number is an active result; – = inactive; ? = inconclusive; · = no result shown; ! = a repeat was not active; [ ] = dose if it differs, or a comment. Rows were chosen to be rich in hits. Some 3.3% of all compounds tested hit in one or more screens of this group. Unless noted, calls come from the whole dose curve; as a rule, active = well fitted curve in the direction sought with a large enough effect; inconclusive = small, poorly fitted or top-dose-only effect, or another doubt; inactive = no such curve, though single readings can be large; an effect the other way counts as inactive or inconclusive.
SMILES,12-hLO inh,NPSR antag,IMPase cell inh,HttQ103 aggreg,PNC inhibitor,HTT cytoprotect
COC(=O)C1=C(C)N(Cc2ccccc2)C2=C(C(C)=O)C(c3ccccc3)[C@@](O)(C(=O)OC)C(=O)N2C1c1ccccc1 (stereo partly drawn),·,·,·,·,·,–[10 µM]
CC(NC(=O)C1CCCCC1)C(=O)NC1=NCCS1 (stereo not drawn),–,–,–,–,-112,–
COc1ccc(-c2nc(NC(=O)CSc3nnc(C)s3)ns2)cc1,–,–,–,11.2µM,?,–[1.9 µM]
Cc1ncc(C[n+]2csc(CCOC(=O)CC34CC5CC(CC(C5)C3)C4)c2C)c(N)n1,–,–,·,–,–,–[10 µM]
Cn1cccc1C(=O)OCC(=O)NC(=O)NC1CCCCC1,·,–,·,–,·,–
Cc1cc(-n2c(C)cc(C(=O)CSc3nnc4sc5ccccc5n34)c2C)no1,–,?,–,–,–,–
COc1ccc(/C=C(\C#N)C(=O)OCC(=O)Nc2ccc(-c3nc4ccc(C)cc4s3)cc2)cc1,·,–,·,–[9.22 µM],·,–
N#C/C(=C/c1ccc(N2CCCCC2)o1)c1cccc(F)c1,–,10µM,–,–,–,?
CC#C[C@]1(O)CC[C@H]2[C@@H]3CCC4=CC(=O)CCC4=C3[C@@H](c3ccc(N(C)C)cc3)C[C@@]21C,–,13µM,·,?,–,–
Cn1c(SCC(=O)Nc2cc(C(C)(C)C)nn2-c2ccccc2)nc2ccccc21,–,–,–,–,–,–[1.9 µM]
O=C(CCCCCn1c(SCc2ccncc2)nc2ccccc2c1=O)NCc1ccco1,–,–,–,–,-100.0,–[10 µM]
CCOC(=O)CSc1nc2ccccc2c(=O)n1CC,–,–,–,–,?,–[0.074 µM]
CCOc1ccc(S(=O)(=O)N2c3ccccc3CC2C)cc1 (stereo not drawn),–,?,–,–,-103,–
CCOC(=O)C1(C)C=C(Nc2ccc(C)cc2)C(=O)N1c1ccccc1 (stereo not drawn),·,·,–,·,·,·
O=C1Cc2c([nH]c3ccc(Br)cc23)-c2ccccc2N1,–,–,–,·,·,15.8µM!
CN(C(=O)CN(c1ccccc1)S(=O)(=O)c1ccc(F)cc1)C1CCS(=O)(=O)C1 (stereo not drawn),·,–,·,–[9.22 µM],·,–[10 µM]
Cc1ccc(CN2CCN(/N=C/c3cccs3)CC2)cc1,–,–,·,?,-99,–[10 µM]
Fc1ccc(-n2c(Cn3nnc4ccccc43)n[nH]c2=S)cc1,·,–,·,–,·,–
COc1ccc(Nc2ccccc2N)cc1,·,–,·,13µM,·,–
CCOC(=O)C(NC(C)=O)(NS(=O)(=O)c1ccccc1)C(F)(F)F (stereo not drawn),–,–,–,3.2µM,–,–
O=c1c(-c2cccc(F)c2)nc2cncnc2n1C1CC1,–,·,·,·,·,–
CN1CCN(C(=O)CN(Cc2ccc(Cl)cc2)S(C)(=O)=O)CC1,–,–,–,–,?,–[10 µM]
CCNC(=O)NS(=O)(=O)c1cnccc1Nc1cccc(Cl)c1,–,–,·,–,-90,·
O=c1c2ccc(Cl)cc2nc(-c2ccc([N+](=O)[O-])cc2)n1O,·,–,·,6.31µM,·,–
COc1ccccc1-c1nnc(SCC(=O)NCc2c(C)c(Cl)cc(C(C)C)c2O)o1,–,–,–,13µM,–,–
SMILES,12-hLO inh,NPSR antag,IMPase cell inh,HttQ103 aggreg,PNC inhibitor,HTT cytoprotect
CCOC(=S)SSC(=S)OCC,·,·,·,–,·,–
Cc1ccc(C(=O)CC(=O)c2cccc(F)c2)c(O)c1,–,?,–,22µM,–,–
COc1cc(NC(=S)NC(=O)c2ccc(C(C)(C)C)cc2)ccc1NC(=O)c1cccs1,–,–,–,–,-115,–[10 µM]
N#Cc1ccc(CN2CC[C@@]3(CCCN(C(=O)c4ccncc4)C3)C2)cc1,–,·,·,·,·,–
O=C(C1CC(=O)N(C2CCCC2)C1)N1CCC(Cc2ccccc2)CC1 (stereo not drawn),–,–,–,–,-106.2,–
CCOC(=O)C1=C(C)Nc2nnnn2C1c1c[nH]c2ccccc12 (stereo not drawn),–,–,–,–,–,–[0.074 µM]
CCCCN(CC)S(=O)(=O)c1ccc(C(=O)Nc2nnc(COC)o2)cc1,–,–,?,?,–,–
CCN(CC)c1ccc(NC(=O)c2cc(OC)cc(OC)c2)c(C)c1,–,–,–,3.16µM,-89.2,–[0.074 µM]
Nc1nc(=O)c2[nH]cnc2n1O,–[11.4 µM],·,·,·,·,–[10 µM]
CCN(CC)CCNC(=O)c1cccc(NC(=O)C(=O)c2cc(Br)ccc2NC(C)=O)c1,·,–,·,–,·,–[10 µM]
COc1cccc(Cn2c(=O)c(-c3cccs3)nc3cnc(N4CCNCC4)nc32)c1,·,·,·,·,·,–
CC(=O)N(CCN(C(C)=O)c1ccccc1)c1ccccc1,–,–,–,–,?,–
C=CCOc1c2ccc(C(=O)NCc3ccccc3OC)cc2nn1C,–,–,–,–,–,–
COC(=O)CSc1[nH]c2ccc(F)cc2c1[N+](=O)[O-],·,–,·,–[9.22 µM],·,–[10 µM]
COC(=O)[C@@]1(Cc2ccc(F)cc2)[C@@H]2[C@@H](CC(=O)[C@H]2CC(=O)C(=O)N(C)C)CN1C(=O)c1ccccc1,–,–,·,–,–,?
CCc1nnc(NC(=O)CSc2nc(-c3ccc(F)cc3)cc(-c3ccccc3)c2C#N)s1,–,7.9µM,–,–,–,–[10 µM]
Cc1cc(-n2c(C)cc(C(=O)COc3ccc4ccc(=O)oc4c3)c2C)no1,–,–,–,–,–,–
O=C(NN=C1CCCC1)NC1CCCCC1,–,–,·,–,-118.2,·
NC(N)=N/N=C/c1cc([N+](=O)[O-])ccc1O,–,–,–,–,-115,–[10 µM]
O=C(CCc1nc2ccccc2s1)c1ccccc1,–,–,·,–,–,–[10 µM]
O=C(CCc1nc(-c2ccccc2F)no1)Nc1cccc(C(F)(F)F)c1,·,·,–,·,·,·
COCCCn1cnc2c(c1=O)c1nc3ccccc3nc1n2-c1ccc(C)cc1,–,–,–,–,?,–[10 µM]
CC(=O)NCCNc1ncnc2ccc(-c3c(C)noc3C)cc12,·,·,·,·,·,–
CC(C)CC(=O)NC(=S)Nc1cccc2nsnc12,·,?,·,?,·,–
CC(C)CN1CCCC2(CCN(S(=O)(=O)c3ccccc3)CC2)C1,–,·,·,·,·,–
COc1ccc(-c2nc(-c3ccccc3)c(NCc3ccccc3)o2)cc1,–,·,·,·,·,–
Nc1ccc2nc(CCCO)[nH]c2c1,·,–,·,–[9.22 µM],·,–[10 µM]
COc1cccc(Nc2ncccc2C(=O)Nc2ccccc2)c1,–,–,–,–,-80,–
O=c1ccc(Oc2nc(N3CCCCC3)nc(N3CCCCC3)n2)n[nH]1,–,?,–,–,-100,–[10 µM]
